ChEMBL document CHEMBL3433997, “St. Jude Leishmania screening dataset” (2016)
“And” between values parts separate entries of the source, which are not always exact repeats. Equal entries are not always repeated.

Legend:
Assay type in all cases: functional
[1] = biological target: Solute carrier family 2, facilitated glucose transporter member 1 (Homo sapiens) (UniProt P11166); assay: ST_JUDE_LEISH: Cytotoxicity at 2uM final concentration against transgenic Leishmania Mexicana promastigotes LmGLUT1 that are glucose transport deficient and complemented with the human glucose transporter GLUT1. Activity is measured by DNA content using SYBR green in vitro
Chain of Solute carrier family 2, facilitated glucose transporter member 1 (Homo sapiens) (P11166 whole entry): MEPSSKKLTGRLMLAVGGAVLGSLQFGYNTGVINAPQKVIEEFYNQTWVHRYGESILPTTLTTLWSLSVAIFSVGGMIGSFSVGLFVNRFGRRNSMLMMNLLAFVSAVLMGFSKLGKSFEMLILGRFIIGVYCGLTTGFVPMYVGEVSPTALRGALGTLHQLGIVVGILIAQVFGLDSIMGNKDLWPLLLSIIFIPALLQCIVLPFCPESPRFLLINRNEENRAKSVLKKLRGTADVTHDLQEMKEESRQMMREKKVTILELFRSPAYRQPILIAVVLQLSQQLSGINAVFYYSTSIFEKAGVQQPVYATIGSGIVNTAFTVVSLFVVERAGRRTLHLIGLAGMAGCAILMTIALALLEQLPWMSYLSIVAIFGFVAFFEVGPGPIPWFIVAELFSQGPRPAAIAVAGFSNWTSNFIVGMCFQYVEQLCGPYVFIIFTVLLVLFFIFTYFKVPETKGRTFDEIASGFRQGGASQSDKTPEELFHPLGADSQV

[2] = biological target: Hexose transporter 1 (Plasmodium falciparum) (UniProt O97467); assay: ST_JUDE_LEISH: Cytotoxicity at 2uM final concentration against transgenic Leishmania Mexicana promastigotes LmPfHT that are glucose transport deficient and complemented with the Plasmodium falciparum hexose transporter. Activity is measured by DNA content using SYBR green in vitro
[3] = biological target: Glucose transporter (Leishmania mexicana) (UniProt O61059); assay: ST_JUDE_LEISH: Cytotoxicity at 2uM final concentration against transgenic Leishmania Mexicana promastigotes LmGT2 that are glucose transport deficient and complemented with the L. Mexicana glucose transporter 2. Activity is measured by DNA content using SYBR green in vitro

Row | Structure (SMILES) | inhibition [1] | inhibition [2] | inhibition [3]
1 | O=C(/C=C/c1ccccc1Cl)NC1CCC(CN2C3CCC2CC(c2c[nH]c4ccccc24)C3)CC1 (stereo unspecified) | 2.84% | -0.31% | 5.5%
2 | Cc1nc(C)c(-c2ccc(Oc3ccc(OC(F)(F)F)cc3)cc2)c(OC(=O)N(CCNC(C)C)C(C)C)c1Br | 5.43% | 8.45% | 5.04%
3 | O=C(COc1ccc(Cl)cc1)N1CCC(CN2CCC(c3c[nH]c4ccccc34)CC2)CC1 | -2.1% | -1.7% | -4.27%
4 | Cc1nc(N)nc(N)c1-c1cccc(Cl)c1 | 3.73% | 4.7% | 1.38%
5 | O=C(CCC(=O)c1ccc2c3c(cccc13)CC2)NC1CCC(CN2CCC(c3c[nH]c4ccccc34)CC2)CC1 (stereo unspecified) | 3.08% | 3.49% | 4.96%
6 | O=C(NCCC1CCN(CCc2c[nH]c3ccccc23)CC1)Nc1ccc(Cl)c(Cl)c1 | 3.67% | 2.49% | 3%
7 | O=C(NC1CCN(CC2(c3ccc(Cl)cc3)CCC2)CC1)c1cscn1 | 1.16% | -2.56% | 0.83%
8 | O=C(NC1CCN(CCc2c[nH]c3ccc(F)cc23)CC1)c1ncc(-c2ccccc2)[nH]1 | 4.04% | 4.4% | 3.98%
9 | O=C(/C=C/c1ccc(Cl)c(Cl)c1)N1CCC(CN2CCC(c3cn(CC(=O)N4CCCCC4)c4ccccc34)CC2)CC1 | 2.63% | 2.05% | -2.07%
10 | N=C(N)NC(=O)Nc1ccc([N+](=O)[O-])c(Cl)c1 | 0.15% | 1.53% | 0.59%
11 | C/C=C1/CN2CC[C@H]1C[C@H]2[C@H](O)c1ccnc2ccc(OC)cc12 | -0.87% | -2.22% | 2.08%
12 | O=C(C=Cc1ccccc1C(F)(F)F)NC1CCC(CN2CCC(c3c[nH]c4ccccc34)CC2)CC1 (stereo unspecified) | 8.82% and 9.04% | 5.1% and 5.78% | 5.23% and 4.7%
13 | CC[C@H]1CN2CC[C@@H]1C[C@H]2[C@H](O)c1cc(N2CCC(O)(c3ccccc3)CC2)nc2ccc(OC)cc12 | 5.33% | 4.26% | 1.87%
14 | CNC(=O)c1ccc2[nH]cc(C3CCN(CC4CCC(NC(=O)/C=C/c5ccc(Cl)c(Cl)c5)CC4)CC3)c2c1 (stereo unspecified) | 9.29% | 7.99% | 4.82%
15 | CC[C@H]1CN2CC[C@H]1C[C@H]2[C@H](O)c1cc(/C=C/c2ccc(F)cc2)nc2ccc(OC)cc12 | 4.05% | 1.87% | 2.03%
16 | OC(CNC1CCCCC1)c1ccc(Cl)c(Cl)c1 (stereo unspecified) | -1.03% | -0.96% | -0.95%
17 | Cc1[nH]c2ccc([N+](=O)[O-])cc2c1C1=CCN(C)CC1 | 1.47% | 1.63% | 2.86%
18 | CCOC(C(=O)OCC1CCCN1C(C)C)(c1ccccc1)c1ccccc1 (stereo unspecified) | 3.57% | 3.09% | 1.53%
19 | C/C=C1\CN2CC[C@H]1C[C@@H]2[C@@H](O)c1ccnc2ccc(O)cc12 | 2.02% | 1.55% | 2.5%
20 | COc1ccc(CC(C)NCC(O)c2cccc(C(F)(F)F)c2)cc1 (stereo unspecified) | 9.76% | 8.74% | 8.93%
21 | CCN(CC)CCOC(=O)C(OC)(c1ccccc1)c1ccccc1 | 0.95% | 3% | 1.83%
22 | O=C(/C=C/c1ccc(Cl)c(Cl)c1)N1CCC(CN2C3CCC2CC(c2c[nH]c4ccccc24)C3)CC1 (stereo unspecified) | 2.43% | 1.51% | 0.89%
23 | CC[C@H]1CN2CC[C@H]1C[C@H]2[C@H](O)c1ccnc2ccc(C#N)cc12 | 0.59% | 1.86% | 2.19%
24 | CCC(C)CN1CCC(N(C)c2cc(NC(=O)c3ccc(F)cc3)ccn2)CC1 (stereo unspecified) | -0.37% | 0.64% | 2.38%

Row | Structure (SMILES) | inhibition [1] | inhibition [2] | inhibition [3]
25 | CC(=O)C1(c2ccccc2)CCN(CCC2(c3ccc(Cl)c(Cl)c3)CN(C(=O)c3cccc(Cl)c3)CCO2)CC1 (stereo unspecified) | -0.25% | -2.92% | -1.43%
26 | CNCCCCCCOc1ccc(CC(C)NCC(O)c2cccc(C(F)(F)F)c2)cc1 (stereo unspecified) | 18.4% | 2.66% | 1.22%
27 | CC(C)CNCc1ccc(-c2ccc(CN(C(=O)Nc3ccccc3)C3CCN(Cc4ccccc4)CC3)cc2)cc1 | 3.1% | 2.41% | 4.94%
28 | O=C(/C=C/c1ccc(Cl)c(Cl)c1)NC1CCC(CN2CCC(c3c[nH]c4ccccc34)C(O)C2)CC1 (stereo unspecified) | 5.68% | 3.72% | 4.19%
29 | Clc1ccc2nccc(N3CCC(CN4CCC(c5c[nH]c6ccccc56)CC4)CC3)c2c1 | 0.88% | 0.94% | 2.61%
30 | CCCC(=O)c1c(O)c2ccccc2oc1=O | 6.46% | 7.19% | 5.83%
31 | CC(Cc1ccc(OCCCCOc2ccccc2)cc1)NCCc1ccccc1Cl (stereo unspecified) | 15% | 19.8% | 7.82%
32 | CCCCCc1cc(O)c2c(c1)OC(C)(C)CC2C1=CCN(Cc2cccnc2)CC1 (stereo unspecified) | -0.46% | 1.05% | 0.25%
33 | Cc1nc2ccccc2n1C1CC2CCC(C1)N2Cc1nccn1-c1ccccc1 (stereo unspecified) | 0.86% | 3.24% | 2.15%
34 | CC(C)CN1CCC(N(C)c2cc(NC(=O)c3cccc(F)c3)ccn2)CC1 | -1.6% | 0.49% | 0.5%
35 | CC[C@H]1CN2CC[C@H]1C[C@H]2[C@H](O)c1cc(N2CCCC(C(=O)N(CC)CC)C2)nc2ccc(OC)cc12 (stereo partly specified) | 1.75% | 2.21% | 0.33%
36 | COc1cccc(C(=O)C2CC2CN2CC=C(c3c(C)[nH]c4ccccc34)CC2)c1 (stereo unspecified) | 1.94% | -3.97% | 4.19%
37 | Cc1cccc(C(=O)Nc2ccnc(N(C)C3CCN(Cc4cccc(O)c4)CC3)c2)c1 | 3.06% | 1.84% | 3.85%
38 | CC(C)CNCc1ccc(-c2cccc(CN(C(=O)CCC3CCCC3)C3CCN(Cc4ccccc4)CC3)c2)cc1 | 16.4% | 12.3% | 10.7%
39 | CC[C@H]1CN2CC[C@@H]1C[C@H]2[C@H](O)c1cc(N2CCC(O)CC2)nc2ccc(OC)cc12 | -1.16% | -0.97% | -0.9%
40 | O=C(/C=C/c1cccc2ccccc12)NC1CCC(CN2CCC(c3c[nH]c4ccccc34)CC2)CC1 (stereo unspecified) | 1.25% and 2.48% | 0.21% and 2.66% | -2.33% and 1.25%
41 | CN1CC=C(c2csc3ccc(NC(=O)Nc4ccc(-c5ccncc5)c(Cl)c4)cc23)CC1 | 0.03% | -0.33% | 0.2%
42 | S=C(Nc1ccc2c(c1)OCCO2)NC1CCC(CN2CCC(c3c[nH]c4ccccc34)CC2)CC1 (stereo unspecified) | 0.68% and -2.92% | -3.08% and -1.27% | 4.46% and -3.36%
43 | CCCCCCCc1cc(O)c2c3c(c(=O)oc2c1)CN(C)CC3 | 10.7% | 11.3% | 10.7%
44 | COc1ccc(C(=O)c2ccc3[nH]cc(C4=CCN(C)CC4)c3c2)cc1 | -0.74% | -1.41% | 0.07%
45 | CNCCN(C)C(=O)Oc1c(Br)c(C)nc(C)c1-c1ccc(Oc2ccc(OC(F)(F)F)cc2)cc1 | 2.73% | 3.16% | 5.59%
46 | COC(C(=O)OCCC1CCCN1C)(c1ccccc1)C1CCCCC1 (stereo unspecified) | 11.6% | 10.5% | 10.5%
47 | Cc1cc(-c2ncc[nH]2)ccc1-c1ccc(C(=O)N2CCc3cc4c(cc32)C2(CCN(C)CC2)CO4)cc1 | -2.79% | 1.74% | -0.2%
48 | COc1c(F)cc(CC(C)NCC(O)c2cccc(Cl)c2)cc1F (stereo unspecified) | -0.28% | -0.81% | -3.56%

Row | Structure (SMILES) | inhibition [1] | inhibition [2] | inhibition [3]
49 | Cc1cc2cc(CNCCc3ccccc3Br)ccc2nc1N | 9.09% | 1.37% | 5.36%
50 | O=C(/C=C/c1ccc(Cl)c(Cl)c1)N1CCC(CN2CCC(c3c[nH]c4cc(C(F)(F)F)ccc34)CC2)CC1 | 2.28% | 3.35% | -0.87%
51 | CCc1ccc(CN2CCC(CN(C(=O)c3ccccc3)c3ccc(Cl)cc3)CC2)cc1 | 8.24% | 5.97% | 5.04%
52 | COc1ccc(CCNCc2ccc3nc(N)cc(C)c3c2)cc1 | -3.73% | -2.84% | -2.66%
53 | COC(=O)c1ccc(C[C@@H](C)NC[C@H](O)c2cccc(C(F)(F)F)c2)cc1 | 3.2% | 4.43% | 0.45%
54 | C[C@H](Cc1ccc(OCCCCCCOc2ccccc2)cc1)NC[C@@H](O)c1cc(Br)no1 | 2.44% | 0.72% | -0.07%
55 | CCCc1c(C(=O)NC2CCC(CN3CCC(c4c[nH]c5ccccc45)CC3)CC2)cnn1-c1ccc(Cl)cc1 (stereo unspecified) | -0.47% | -1.46% | -1.49%
56 | CCCCCCCCNCC(O)c1ccc(Cl)c(Cl)c1 (stereo unspecified) | 2.51% | 3.44% | 1.24%
57 | O=c1n[n+](C2CCCCC2)[n-]o1 | -0.73% | -0.13% | -0.34%
58 | CN1CCC(N(C)c2nccc(N3CCN(Cc4cncn4Cc4ccccc4)CC3)n2)CC1 | 12.8% | 12.8% | 10.8%
59 | Cc1ccc(C2(O)CC3CCC(C2)N3C)cc1 (stereo unspecified) | 2.44% | 2.72% | 3.25%
60 | CCCCc1ccc2[nH]cc(C3=CCN(C)CC3)c2c1Br | 0.79% | -0.14% | 2.44%
61 | C#CCN1CCC2=C(C1)c1c(O)cc(C(C)CCCc3ccc(F)cc3)cc1OC2(C)C (stereo unspecified) | 1.13% | 0.61% | 0.09%
62 | CC(C)n1ncc2c(C(=O)Nc3ccc(C#N)c(Cl)c3)cc(C3CC3)nc21 | 2.24% | 1.01% | 3.4%
63 | COCCNCc1ccc(-c2ccc(CN(C(=O)Nc3ccccc3)C3CCN(Cc4ccccc4)CC3)cc2)cc1 | 7.17% | 4.93% | 5.08%
64 | CC[C@H]1CN2CC[C@@H]1C[C@H]2[C@H](O)c1cc(-c2c(C)noc2C)nc2ccc(OC)cc12 | 3.43% | 4.92% | 6.01%
65 | Cc1ccc(CC(C)NCC(O)c2cccc(C(F)(F)F)c2)c(C)c1 (stereo unspecified) | 1.64% | 0.6% | 0.75%
66 | COc1cc(/C=C/C(=O)NC2CCC(CN3CCC(c4c[nH]c5ccccc45)CC3)CC2)ccc1O (stereo unspecified) | 0.32% and 3.25% | 1.97% and 2.79% | 1.02% and 1.53%
67 | COC(=O)c1sccc1NC(=S)NC1CCC(CN2CCC(c3c[nH]c4ccccc34)CC2)CC1 (stereo unspecified) | 4.17% and 2.22% | 3.81% and 3.47% | 0.42% and 1.38%
68 | CC1(CCCCN2CC=C(c3c[nH]c4ccccc34)CC2)C(=O)Nc2ccccc21 (stereo unspecified) | 0.6% | -0.08% | 2.1%
69 | S=C(NCCc1ccc(Cl)cc1)NC1CCC(CN2CCC(c3c[nH]c4ccccc34)CC2)CC1 (stereo unspecified) | 2.11% and -0.48% | 0.01% and 3.61% | -2.05% and -1.85%
70 | Cc1cc(C(=O)NC2CCN(CC3(c4ccc(Cl)cc4)CCC3)CC2)on1 | 0.83% | -0.05% | 0.13%
71 | CN(C)CCC(=O)c1ccccc1 | 3.21% | 4.48% | 1.99%
72 | COc1ccc(CC(C)NCC(O)c2cccc(C(F)(F)F)c2)cc1F (stereo unspecified) | 1.15% | 1.15% | 0.11%
